Changes are numbered by the printed parent chain. Over roughly 24,000 sequences, “enrichment r” has its median near 0.99; the highest 2% begin near 3.7. This excerpt belongs to a sample that is enriched for the highest values.
B1: chr11:87793471:87793472:-_ENSMUSG00000020483_ENSMUST00000020775|mus_mus|mus_mus_mus_hu_False|8_68 (ssRNA)
RNA: GGGAGUUCUACAGUCCGACGAUCUGGACUUGAAAAUAAAAGAAUAAGCUGGAUCCCCCACCCCCCCACAGUGUCAACCCUACACGAGAGUUUUGAAGGCGACUCAUGAAAAUCAGCAGCUCAAACGAAUGACAACCCCCCACCCAACAGAGGAUUGAGCAUCA
B2: chr11:87793471:87793472:-_ENSMUSG00000020483_ENSMUST00000020775|mus_mus|mus_mus_mus_hu_False|8_78 (ssRNA)
RNA: B1 RNA with A59C, C60A, C65U, C66U, G70U
B3: chr11:87793471:87793472:-_ENSMUSG00000020483_ENSMUST00000020775|mus_mus|mus_mus_mus_hu_False|8_98 (ssRNA)
RNA: B1 RNA with G41A, U44A, A45U, G70U
B4: chr16:94651144:94651145:+_ENSMUSG00000040785_ENSMUST00000117648|mus_hu|mus_mus_mus_hu_True|18_58 (ssRNA)
RNA: GGGAGUUCUACAGUCCGACGAUCAUUUUCUUGAAUCAAGUGGCGAAUAACAUAGUCCACUGCUUCAUUUAGAAAAUUUUUGCUAGAAAAACAGGUUGUAUAGUCUUCUGUGCUCAAAACCUUCCAAGAAAGCAAUUCUUUGAGCAACAGAGGAUUGAGCAUCA
B5: chr7:56127975:56127976:+_ENSG00000146731_ENST00000540286|hu_mus|FALSE|FALSE (ssRNA)
RNA: GGGAGUUCUACAGUCCGACGAUCUGGUCCUUUAACCAGUAAAGUGACAGAACGGGGAUUGUUACACUUCUCAAUAAAGGUGAACUUCUCCUCACCCAGUGUAUACUCAUAGACAAGCUCUGCAUGUCCCAAACAGUCAGGAUUCAACAGAGGAUUGAGCAUCA
B6: chr13:100193624:100193625:-_ENSMUSG00000052727_ENSMUST00000064762|mus_mus|FALSE|FALSE (ssRNA)
RNA: GGGAGUUCUACAGUCCGACGAUCAAACCCUCAGAGUAAAAGAGCAGUGCGAAACAUACGCUUUACAGACGAAAAUAAACUAAAAUGUAAAUUUUGAAAUAAAUAACUAACAUAGAAAAUAAAAUGAGGUCAUUGUUCACUACCCAACAGAGGAUUGAGCAUCA
B7: chr13:100193624:100193625:-_ENSMUSG00000052727_ENSMUST00000064762|mus_mus|motif|central (ssRNA)
RNA: B6 RNA with U80G, A81G
B8: chr13:100201144:100201145:-_ENSMUSG00000052727_ENSMUST00000064762|mus_hu|FALSE|FALSE (ssRNA)
RNA: GGGAGUUCUACAGUCCGACGAUCCUCCUCCAUAGGUGGUAUCUUAUGUGAUAAACUGGAGUCCUGCAUGUCAGAAGGACUGUAGUCCACUUCAGUUGGCCCAUUUUCAGUGAUGUGAAGCACGCCUGCACCCACUGUAGGGUGCAACAGAGGAUUGAGCAUCA
B9: 95238312_95238432_61_3pUTR_ENSMUSG00000015522_ENSMUST00000090804|mouse|control|control (ssRNA)
RNA: GGGAGUUCUACAGUCCGACGAUCACCCUCGGUGGGAGGGGCAGCCGCCACCGAGCUGGGGGAGGGGAGGGAAGAGCCACUCCGCAGAUUAGGCACCUUACCGCCGCCACCGCUACCGCGGAAUCCAAGAUGGCGGACGCCCACCAACAGAGGAUUGAGCAUCA
B10: chr6:114274515:114274516:-_ENSG00000196591_ENST00000368632|hu_mus|motif|central (ssRNA)
RNA: GGGAGUUCUACAGUCCGACGAUCCAUCACGCGAUCUGUUGUAUAAAAAGCUUCCUCAACACCAUCACCAUGGUGGAUGUCGGUGUCAAUAUAUAAGACUCUCUGAUGAUACUUAAGUAAUUCGAGGAUGGCAAGCACAAUAUCCAACAGAGGAUUGAGCAUCA
B11: chr1:220276048:220276049:+_ENSG00000067704_ENST00000302637|hu_hu|hu_hu_hu_mus_True|8_28 (ssRNA)
RNA: GGGAGUUCUACAGUCCGACGAUCGCAAAUUGCCUGGUUGGCGGGAAUUGUCCAAGGCUGGGUGGUCCAAACUAAAACGCUAACAGGGGAUGAGGCAUCUGUAAGAGAUGCCAAUUUCGGAGGAGGUUUUAAGAGAGGGAAUCUCAACAGAGGAUUGAGCAUCA
B12: chr1:220276048:220276049:+_ENSG00000067704_ENST00000302637|hu_hu|hu_hu_hu_mus_True|1_38 (ssRNA)
RNA: B11 RNA with G100A, U108C, G109U, U114C, U127C, U129C, A131G, A135G, G138A, C142U
B13: chr20:21346065:21346066:+_ENSG00000088930_ENST00000377191|hu_hu|FALSE|FALSE (ssRNA)
RNA: GGGAGUUCUACAGUCCGACGAUCUCCUGGAAGCAUUACAGCUUUAAAAAUGUAAUCUUCAGCAAACUGUGGGUCUUUAAAAUUAAUACUGACUACAGUGUUCUGUGUCAGAUCCCUUAACAUAGGAACAGGAGAACAUACUAUCAACAGAGGAUUGAGCAUCA
B14: chr1:220276048:220276049:+_ENSG00000067704_ENST00000302637|hu_hu|hu_hu_hu_mus_True|48_78 (ssRNA)
RNA: GGGAGUUCUACAGUCCGACGAUCGCAAAUUGCCUGGUUGGCGGGAAUUGUCCAAGGUUGUGUGGUCCAAACUAAAACGCUAACAGGAGAUGAACCAUCUGUAAGAGACUCCAACUUCGGAGGAGGUCUCAGGAGGGGGAAUCUCAACAGAGGAUUGAGCAUCA
B15: chr5:141234466:141234467:-_ENSMUSG00000000149_ENSMUST00000000153|mus_mus|FALSE|FALSE (ssRNA)
RNA: GGGAGUUCUACAGUCCGACGAUCAGGACAAUAGUCAAGGGUAACAGUGAAAUUAAAAUUAAAAAAAAAAAUACAAACGCCUAAGGUCUGGGAGAAACCUGACUACAAUCUACGUGGAGAAACUUGUAAAUGACUCCAGCCUGGCAACAGAGGAUUGAGCAUCA
B16: chr5:141234466:141234467:-_ENSMUSG00000000149_ENSMUST00000000153|mus_mus|motif|central (ssRNA)
RNA: B15 RNA with U81G, A82G
B17: chr2:9570881:9570882:+_ENSG00000119203_ENST00000238112|hu_mus|hu_hu_hu_mus_False|28_58 (ssRNA)
RNA: GGGAGUUCUACAGUCCGACGAUCACUUGUCUUCUGAAGGAACCAGGGCAGGGCUCCACAGUGAUCCAAAUGGAAAUGACUAAUUAACAGAAGGUCGAUCUCAGCUGGGUCAAUUAAGUCAAUGUAAGGAAGGGCAUCCAUUCCCAACAGAGGAUUGAGCAUCA
B18: chr2:114709107:114709108:+_ENSG00000115091_ENST00000536059|hu_mus|FALSE|FALSE (ssRNA)
RNA: GGGAGUUCUACAGUCCGACGAUCAGAGAGGACAAUGUUCUUGUAGAGAGGACGCCGGACAUCAAUGGGGCAAUUCUGAAUGACUUCAUCUACAACUUCUGAGAUAGGUUGUGUAAAAUCUGGAUUAGCAAACUCUGGAUGGAACAACAGAGGAUUGAGCAUCA
B19: chr1:220276048:220276049:+_ENSG00000067704_ENST00000302637|hu_hu|hu_hu_hu_mus_True|8_58 (ssRNA)
RNA: B11 RNA with C77U, G78A, U108C, G109U, U114C
B20: chr1:59924863:59924864:+_ENSMUSG00000067336_ENSMUST00000087435|mus_hu|FALSE|FALSE (ssRNA)
RNA: GGGAGUUCUACAGUCCGACGAUCGCUGCCAAAUUUUAGCCGGGGCUCUUUUGUUGAAUUUUUGGUGUUCAAAGGCAAACUAGUAGGUCUCUUGGGAAGGUUCUGCUGCUUGGGGAGAGGAUAGAUCUGAGUAGGCAGAACAUCCAACAGAGGAUUGAGCAUCA
B21: chr17:13115065:13115066:+_ENSMUSG00000068039_ENSMUST00000151287|mus_hu|motif|central (ssRNA)
RNA: GGGAGUUCUACAGUCCGACGAUCAAUAGUUGCUCCAGAAGCUUUGGCAAUGCGUUUAAGGUCCCUUUUUAAAACUCUUCGGACUGCCAUAGCACCAGCCUCCACAAAAUACUUCAGACACAUAUCAUCAAUUCCACCAGUGGUCAACAGAGGAUUGAGCAUCA
B22: chr7:112906983:112906984:-_ENSMUSG00000036862_ENSMUST00000078482|mus_mus|FALSE|FALSE (ssRNA)
RNA: GGGAGUUCUACAGUCCGACGAUCUGGGGAGAUAACUGGAGUCCCUGGUGGUGCAUUUUCACGGAGCACAGCCUCACUACUAGUUCUGGGAAAGCGGGGUCCACGCUCAGGCUCUCCCUGUAUUCCAACAACGACCACACCAGUCAACAGAGGAUUGAGCAUCA
B23: chr12:48362563:48362564:+_ENSG00000134291_ENST00000256686|hu_hu|hu_hu_hu_mus_False|18_58 (ssRNA)
RNA: GGGAGUUCUACAGUCCGACGAUCUCCGUCAAGCCCUUCGAUAGACCCUUGCGGGGGAAACUGUAAUCACUUUGUAUUUCUAAAAAAAAGAAACGCCAAAAACUUUCCAAAAAGCGGUUCAAAAAGCAGGCGGGAGGGGGAGGUCAACAGAGGAUUGAGCAUCA
B24: chr4:140556289:140556290:+_ENSMUSG00000036622_ENSMUST00000037055|mus_mus|mus_mus_mus_hu_False|18_68 (ssRNA)
RNA: GGGAGUUCUACAGUCCGACGAUCGAUGGAGCUCACCAGGCCCCCUUUUGCCGUGCAGAACCCUGUGCGAGUCACCACUGCCAGGACGUGCGGUCCCACAUAGGCCCGGGCCUGCAAAAUGAGGGUGCCGCAGAAGAGUGUGUGCAACAGAGGAUUGAGCAUCA
B25: chr2:176857141:176857142:-_ENSG00000144320_ENST00000272748|hu_hu|motif|central (ssRNA)
RNA: GGGAGUUCUACAGUCCGACGAUCUUUUUGUAAUCUCUGAUUUUUUUCCCUAAAUUCUUCCAAUGCUUGAAUUUCCUUAUCGGUACUUUCUAGAACUUCUACAGUUGAAGGUUUUGUCCUCCAUCGAGAAAAUAAUCCACCCAUCAACAGAGGAUUGAGCAUCA
B26: chr4:144461564:144461565:+_ENSG00000153147_ENST00000283131|hu_hu|motif|central (ssRNA)
RNA: GGGAGUUCUACAGUCCGACGAUCCCUCCCUUGUUGAAUGACUAUUGAAUCCAGUCUGAGUUUCAUCUCAGCACGUUCGGCGGUUCUUUCUUCUACAGUGUUAUCAGUUAUAAAGCGGAACACUCUGACUGUCUUAGUCUGCCCCAACAGAGGAUUGAGCAUCA
B27: chr12:493273:493274:-_ENSG00000073614_ENST00000399788|hu_mus|hu_hu_hu_mus_False|28_108 (ssRNA)
RNA: GGGAGUUCUACAGUCCGACGAUCUUUUCUCUCUACCACAGGGAUCUUCAAUGUAGAUCCUUGAAGUUCCCAAAAUUUUGCCAGUUGAUCCAAGAAGUCCAAUCUUACUCUGGUCAUUGCCUCAAGUUCAUUCAGGCGCUGGACCAACAGAGGAUUGAGCAUCA

Each binder was assayed against T1, UNK ZnF1-3 (human, UniProt Q9C0B0 31-174) (assay: nsRBNS (natural sequence RNA bind-n-seq); RBNS binding buffer (assumed for nsRBNS): 25 mM Tris pH 7.5, 150 mM KCl, 3 mM MgCl2, 0.01% Triton X-100, 500 ug/ml BSA, 20 U/ml SUPERase-In, 4 C; UNK is unkempt and MSI1 is Musashi-1; names of the RNAs are library labels; protein concentration not given here; high values mean tight binding).
T1 sequence: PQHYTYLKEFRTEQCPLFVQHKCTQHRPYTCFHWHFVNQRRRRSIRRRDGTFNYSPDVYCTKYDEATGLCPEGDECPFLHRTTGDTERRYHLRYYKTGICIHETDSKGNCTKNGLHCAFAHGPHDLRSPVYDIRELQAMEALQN

Binder	binding signal [enrichment R]
B1	2.23
B2	1.99
B3	4.4
B4	0.507
B5	0.526
B6	9.34
B7	4.16
B8	0.585
B9	0.955
B10	1.5
B11	2.55
B12	3.48
B13	1.24
B14	1.31
B15	14.8
B16	11.3
B17	1.47
B18	1.28
B19	3.69
B20	1.44
B21	1.25
B22	0.989
B23	1.93
B24	0.954
B25	0.655
B26	0.923
B27	0.902

Reference: paper PMC12136788
